# PubChem BioAssay AID463173 (ICCB-Longwood Screening Facility, Harvard Medical School, 2010)
# Among all 52,000 compounds or so, about 1,700 (3.3%) were called active. For the sample, actives were picked, then their nearest neighbours and some compounds at random. Unmarked numbers belong to inactive results. Cut-off read from the data, not from the text of the source: active = survival mostly below about 52% (no sharp cut-off); inactive = mostly above about 56%.
# Tested on: Wild type
# Assay: growth inhibition of S. aureus wild type versus tarO mutant, primary screen, teichoic acid synthesis inhibitors, RN4220, OD600 (AID 463173)
# Conditions: S. aureus RN4220 wild type/DeltatarO growth, OD600, 18 h, stronger effect = lower value, screened at 18.75 µg/mL (by protocol)
row,Compound,survival
1,Cc1ccc2nc(N3CCC(C(=O)N4CCN(c5cccc(C)c5C)CC4)CC3)[nH]c2c1,76%
2,Cc1cccc(-c2nc(CN3CCCC(C(=O)N4CCN(c5cc(Cl)ccc5C)CC4)C3)c(C)o2)c1 (stereo unspecified),75%
3,Cc1ccc(-c2nc(CS(=O)CC(=O)N3CCN(c4ccccc4)CC3)c(C)o2)cc1 (stereo unspecified),88%
4,Cc1ccc(C(=O)CC2(O)C(=O)N(Cc3ccccc3F)c3ccccc32)cc1 (stereo unspecified),71%
5,N#Cc1c(NC(=O)c2ccco2)sc2c1CCCC2,104%
6,COc1ccc(CNC(=O)CN2C(=O)COc3ccc(S(=O)(=O)Nc4ccccc4)cc32)cc1,87%
7,COc1ccc(-c2c3c(=O)n(C)c(=O)n(C)c3c3n2-c2ccccc2NC3c2ccccc2OC)cc1 (stereo unspecified),64%
8,Cc1ccc(NC(=O)N2CCc3c([nH]c4ccccc34)C2c2ccccc2F)c(Cl)c1 (stereo unspecified),82%
9,COc1ccccc1Nc1cc(C)nc2nc(-c3ccccc3)nn12,14% (active)
10,CCN1CCN(c2ncc3c(n2)CCN(Cc2ccc(Br)s2)C3)CC1,60%
11,COc1ccc(-c2noc(CC(=O)N(C)c3ccccc3F)n2)cc1,84%
12,Cc1ccc(CN2CCCn3nc(C(=O)NCCc4ccccc4C)cc3C2=O)cc1,79%
13,CCCCCn1c(-c2cccc(C)c2)nc2ccccc21,11% (active)
14,Cc1ccc(Cl)cc1NC(=O)Nc1nnc(N(C)Cc2ccccc2)s1,93%
15,Cc1nn(-c2ccccc2)c(OC(=O)C(C)C)c1Sc1ccc(Cl)cc1,39%
16,CC(C)CCn1c(/C=C/c2ccccc2)nc2ccccc21,-1% (active)
17,Cc1ccc(-c2nc(S(=O)(=O)c3ccc(C)cc3)c(N3CCCCCC3)o2)cc1,84%
18,Cc1ccc(-n2c(=O)c3cccnc3n2CC(=O)Nc2ccc(C)cc2Cl)cc1,113%
19,O=C(CC1N=C2c3ccccc3N=C(SCC(=O)Nc3ccc(F)cc3)N2C1=O)NCc1ccc2c(c1)OCO2 (stereo unspecified),80%
20,CC1CCN(C(=O)c2cc(-c3cccc(Cl)c3)on2)CC1,-15% (active)
21,CC(C)c1ccc(/C=C(\C#N)c2nc(-c3ccc(O)cc3)cs2)cc1,0% (active)
22,Cc1cc(-c2ccc(C)c(S(=O)(=O)Nc3ccccn3)c2)on1,73%
23,CC(C(=O)NCc1ccccc1)n1ccc2cc(S(=O)(=O)N3CCCC3)ccc21 (stereo unspecified),-3% (active)

row,Compound,survival
1,O=C1c2ccccc2-c2onc3c(Br)cc(NC4CCCCC4)c1c23,86%
2,Cc1ccc(NC(=O)CN2C(=O)C(c3ccccc3)=NC23CCCCC3)cc1C,89%
3,COc1cc(C(=O)n2nc(C)c(Sc3ccc(Cl)cc3)c2C)cc(OC)c1OC,47%
4,CCc1ccccc1NC(=O)Cn1nnc(C(=O)NCc2ccccc2Cl)c1N,-3% (active)
5,COc1ccc(Cl)c2sc(NC(=O)c3ccc(S(=O)(=O)N4CCCC4)cc3)nc12,73%
6,COc1ccc(NC(=O)c2ccco2)cc1NC(=O)c1cc(Cl)ccc1OC,65%
7,O=C(NCc1cccc(F)c1)c1cccc(NC(=O)c2nsc3ccccc23)c1,87%
8,Cc1ccc(N2CC(NC(=O)Cc3cccs3)CC2=O)cc1 (stereo unspecified),0% (active)
9,CCOC(=O)c1cnc2c(C)c(Cl)ccc2c1Nc1ccc(N2CCOCC2)cc1,60%
10,Cc1ccccc1C(=O)Nc1ccc(C(=O)OCc2cc(=O)n3nc(C(C)C)sc3n2)cc1,65%
11,COc1cccc(CNC(=O)CCn2nc(C)c3c(C)n(-c4ccccc4)nc3c2=O)c1,82%
12,Cc1ccc(NC(=O)CSc2nccn2C2CCCC2)cc1Cl,125%
13,CCN(CC)C(=O)C1CCN(Cc2ccccc2F)CC1,107%
14,Cc1ccc(S(=O)(=O)Nc2cc3c(cc2N2CCOCC2)n(C)c(=O)n3C)cc1,80%
15,COc1ccc(CNC(=O)CSc2n[nH]c(-c3ccc(F)cc3)n2)cc1,120%
16,COc1ccc(NC(=O)N2CCc3c([nH]c4ccc(OC)cc34)C2c2ccc(OC)cc2)cc1 (stereo unspecified),93%
17,O=C(CSc1nc2c(c(=O)[nH]1)CN(Cc1ccc3c(c1)OCO3)CC2)Nc1ccccc1Cl,81%
18,CC1CCCCN1CCCNC(=O)c1cc(Sc2cccc(Cl)c2)nc2ccccc12 (stereo unspecified),54%
19,Cc1ccc(C)c(NC(=O)CSc2nc(-c3ccccc3)c(C#N)c(=O)[nH]2)c1,113%
20,Cc1ccc2ncc(S(=O)(=O)c3ccccc3)c(N3CCCCC3C)c2c1 (stereo unspecified),0% (active)
21,COc1ccc(N2CCN(c3oc(/C=C/c4ccccc4OC)nc3C#N)CC2)cc1,86%
22,Cc1c(Cl)cccc1Nc1nn2c(=O)c3ccc(C(=O)NCCC4=CCCCC4)cc3nc2s1,74%
23,COc1ccc(-c2cc(C(F)(F)F)nc(S(C)(=O)=O)n2)cc1,98%

row,Compound,survival
1,CCCn1c2ccccc2c2cnn(CC(=O)NCCCN3CCCCC3)c(=O)c21,78%
2,CCCCN1CC(c2nc3ccccc3n2CCCCOc2ccc(C)cc2C)CC1=O (stereo unspecified),-5% (active)
3,CCOC(=O)c1cc(-c2ccccc2)n(-c2cccc(C(=O)Nc3ccc(OCC)cc3)c2)c1C,10% (active)
4,COc1cc(CNC(=O)c2cnc3c(-c4cccc(C)c4)c(C)nn3c2C)cc(OC)c1OC,74%
5,O=C(CSc1nc2c([nH]c3ccccc32)c(=O)n1-c1ccccc1)c1ccccc1,73%
6,CCOC(=O)c1c(C)[nH]c(C)c1S(=O)(=O)N1CCC(C(=O)Nc2ccc(C)c(Cl)c2)CC1,63%
7,COc1nc(-c2ccccc2)ccc1-c1noc(C(C)C)n1,88%
8,Cc1cc(C)n(-c2nc3ccccc3nc2Nc2cccc(C(F)(F)F)c2)n1,86%
9,COc1ccc(OC)c2sc(N3CCN(C(=O)C4CC4)CC3)nc12,-6% (active)
10,Cc1cccc(-n2c(C)nc3cc(C(=O)NCCC4=CCCCC4)ccc32)c1,73%
11,Cc1ccc2cccc(NC(=O)C(C)Oc3ccc(C)c(C)c3)c2n1 (stereo unspecified),83%
12,Cc1ccc(-n2nnc(-c3nsc(NC(=O)c4ccccc4C)n3)c2C)cc1Cl,159%
13,Cc1ccc(NCc2cccn2-c2nnc(N3CCCCCC3)s2)cc1,77%
14,CCc1nn2c(-c3ccccc3OC)ccnc2c1-c1ccc(F)cc1,-11% (active)
15,COc1ccccc1CNC(=O)C1CCN(S(=O)(=O)c2cn(C)cn2)CC1,-3% (active)
16,CCOc1ccccc1CNC(=O)CCn1ccc2cc(S(=O)(=O)N3CCC(C)CC3)ccc21,69%
17,Cc1nn(C(=O)c2ccc(Br)cc2)c(C)c1Sc1ccccc1,-4% (active)
18,CCN(CCCNC(=O)CN1N=C(c2ccccc2)CCC1=O)c1cccc(C)c1,136%
19,COC(=O)c1ccc2c(=O)n(CCCCCC(=O)N3CCN(c4cccc(C)c4C)CC3)c(=O)[nH]c2c1,97%
20,COc1cccc(NC(=O)Cn2c(=O)n(CCCCC(=O)NCc3ccc4c(c3)OCO4)c(=O)c3ccccc32)c1,92%
21,Cc1cc(OCC(=O)NC(Cc2c[nH]c3ccccc23)C(=O)O)ccc1Cl (stereo unspecified),69%
22,CCCCCOc1ccccc1Cn1c(=O)oc2ccc(C)cc21,15% (active)
23,Cc1ccc(OCCCn2c(C3CC(=O)N(c4cccc(Cl)c4)C3)nc3ccccc32)c(C)c1 (stereo unspecified),90%

row,Compound,survival
1,CCn1cc(C(=O)NCC(C)C)c(=O)c2cc(F)c(N3CCN(C(=O)c4ccco4)CC3)cc21,107%
2,CCc1ccc(-n2nc(C)c3c(C(=O)Nc4cccc(C(F)(F)F)c4)cc(C)nc32)cc1,-3% (active)
3,Cc1ccc(NC(=O)Cn2nc(C(F)(F)F)c3c2CCC3)cc1C,81%
4,COc1ccccc1OC(C)C(=O)N1CCC(c2nc3ccccc3s2)CC1 (stereo unspecified),-2% (active)
5,CCN1CCN(C(=O)Cn2ncc3c4ccccc4n(Cc4ccccc4F)c3c2=O)CC1,82%
6,CCOc1ccc(C(=O)N(C)CC2COc3ccccc3O2)cc1 (stereo unspecified),98%
7,O=C(CN1CCC(O)(c2ccccc2)CC1)NC1CCCCC1,111%
8,COc1ccc(OC)c(NC(=O)CCCOc2cc(=O)n(C)c3ccccc23)c1,64%
9,Cc1ccc(S(=O)(=O)N(CC(=O)N2CCC(C(N)=O)CC2)c2ccccc2F)cc1,98%
10,Cc1ccc(C(=O)Nc2nc(-c3nnn(-c4cccc(C(F)(F)F)c4)c3C)ns2)cc1,75%
11,COc1ccc(CC(C)NS(=O)(=O)c2ccc3c(c2)CCN3S(C)(=O)=O)cc1OC (stereo unspecified),134%
12,Cc1nc(C)c(C(=O)N/N=C/c2ccc(O)cc2O)cc1C(=O)N/N=C/c1ccc(O)cc1O,108%
13,CCOC(=O)c1cnc2ccc(OC)cc2c1NCCc1ccc(OC)c(OC)c1,78%
14,COc1ccc(-c2[nH]c(-c3ccc(O)cc3)nc2-c2ccccc2)cc1,0% (active)
15,CCc1ccc(NC(=O)N(Cc2c[nH]c3ccccc23)C2CCCCC2)cc1,93%
16,CCc1ccccc1NC(=O)c1sc2nc3n(c(=O)c2c1C)CCC3,90%
17,COc1cccc(Nc2sc(C(=O)c3ccc(Cl)cc3)c(N)c2C(=O)NCc2ccc(C)cc2)c1,76%
18,Cc1nc(Nc2ccc(Cl)cc2)cc(-c2ccccc2)n1,-2% (active)
19,COc1ccc(C(=O)Nc2nc3ccccc3n2CCOc2ccc(Cl)cc2)cc1,4% (active)
20,CC(C)OCCCNc1ncnc2sc3c(c12)CCCC3,79%
21,CCCC(=O)Nc1cccc(-c2cn3c(C)csc3n2)c1,-6% (active)
22,Cc1ccc(-n2nc3c(=O)n(C(C)C(=O)NCc4ccc(OC(C)C)cc4)nc(C)c3c2C)cc1 (stereo unspecified),93%
